FBA Mtb inh: Mtb FBA enzyme inhibitors, primary screen, biochemical, fluorescence, strain H37Rv; purified M. tuberculosis FBA, fluorescence read-out; inhibition, % at 1 µM; 2.3% of 360,000 active; in the data active = inhibition above about 27%;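 also: 0% = vehicle and 100% = reference inhibitor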
Target sequence (P9WQA3 whole entry, looked up): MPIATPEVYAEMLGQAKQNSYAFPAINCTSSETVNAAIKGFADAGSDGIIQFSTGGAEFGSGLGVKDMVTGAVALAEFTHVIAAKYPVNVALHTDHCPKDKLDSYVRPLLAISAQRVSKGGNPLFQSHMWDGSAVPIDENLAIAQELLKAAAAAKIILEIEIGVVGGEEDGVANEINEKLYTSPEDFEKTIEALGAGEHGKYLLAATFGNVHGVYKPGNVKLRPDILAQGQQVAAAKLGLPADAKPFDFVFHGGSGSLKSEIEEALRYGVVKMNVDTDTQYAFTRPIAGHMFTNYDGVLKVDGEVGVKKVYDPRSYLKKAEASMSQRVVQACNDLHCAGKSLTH
GDH-TPI inh: GDH-TPI coupling enzyme inhibitors, primary screen, artefact control for M. tuberculosis FBA inhibitor project, biochemical, absorbance, full deck | GDH-TPI coupled enzyme counterscreen, NADH absorbance | inhibition, % at 4.8 µM | 1.2% of 360,000 active | AID 588335, 2011; in the data active = inhibition above about 30%;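 also: 0% = DMSO wells and 100% = wells lacking the enzyme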
Mtb hypoxia rep: PubChem AID 1159583. M. tuberculosis hypoxia-regulated fluorescent reporter, fluorescence. fluorescence inhibition, % (test concentration not listed). 0.1% of 300,000 active; in the data active = fluorescence inhibition mostly above about 23%, no sharp cut-off; inactive = mostly below about 17%
FadD28 FP inh: inhibitors of FadD28 bisubstrate probe binding, primary screen, biochemical, fluorescence polarization, single point | Mycobacterium tuberculosis FadD28 fatty-acid-AMP ligase | inhibition, % at 12.5 µM | 0.22% of 360,000 active | AID 588549, 2011; in the data active = inhibition above about 8.5%, passing the limit was not always enough
Mtb BioA inh: M. tuberculosis BioA enzyme inhibitors, primary screen, biochemical, plate reader, single point, HTS; AID 602481, 2012; 0.096% of 360,000 active; 7,8-diaminopelargonic acid synthase BioA (Mycobacterium tuberculosis); purified M. tuberculosis BioA enzyme; inhibition, % at 9.99 µM; in the data active = inhibition above about 40%
* = called active by the depositor. This is a sample that favours compounds with a hit; in the whole collection about 2.9% have one here.

For COc1ccc2c(c1)[nH]c1c(=O)n(N=Cc3ccc(OC)c(CN4CCCCC4)c3)cnc12 the results were Mtb hypoxia rep 10.
COc1ccc(C(=O)Nc2ccc(-c3ccc(C)o3)cc2)cc1S(=O)(=O)N1CCOCC1 was read as FBA Mtb inh 2, GDH-TPI inh 38*, Mtb hypoxia rep -5, FadD28 FP inh -1 and Mtb BioA inh -1.
For O=C(c1cnccn1)N1C[C@H]2[C@@H](c3ccccc31)[C@@H](CO)N2Cc1ccccc1Cl the results were Mtb BioA inh 0.
CC1(C)Cc2c(C#N)c(SCc3ccccc3)nc(N3CCOCC3)c2CO1 was read as FBA Mtb inh -6, GDH-TPI inh 75*, Mtb hypoxia rep 5, FadD28 FP inh 0 and Mtb BioA inh 2.
For N#Cc1ccc(OCC(O)CN2CCN(CC(O)COc3ccc(C#N)cc3)CC2)cc1 (stereo not given) the results were FBA Mtb inh -1, GDH-TPI inh 5, Mtb hypoxia rep -2, FadD28 FP inh 0 and Mtb BioA inh -1.
Screening N=c1c(C(=O)NCc2ccc(F)cc2)cc2c(=O)n3ccccc3nc2n1Cc1ccco1 returned FBA Mtb inh 38*, GDH-TPI inh 7, FadD28 FP inh -9 and Mtb BioA inh 1.
Screening CC(C)NC(=O)N(C)C[C@@H]1Oc2ncc(C3=CCCCC3)cc2C(=O)N([C@H](C)CO)C[C@H]1C returned Mtb BioA inh -8.
`CC(=O)c1ccc(NC(=O)/C(=C\c2ccco2)NC(=O)c2ccco2)cc1` gave FBA Mtb inh 0, GDH-TPI inh 31*, FadD28 FP inh 0 and Mtb BioA inh 12.
Screening CC[n+]1c(-c2ccccc2)c2cc(N)ccc2c2ccc(N)cc21 returned FBA Mtb inh -6, GDH-TPI inh 6 and FadD28 FP inh 15*.
`COCc1cc(=O)[nH]c(Nc2nc3ccc(C)cc3o2)n1` gave FBA Mtb inh 7, GDH-TPI inh 34*, Mtb hypoxia rep -19 and FadD28 FP inh 0.
Screening COc1ccc(C2C3=C(CC(c4ccco4)CC3=O)Nc3ccccc3N2C(C)=O)cc1 (stereo not given) returned FBA Mtb inh 1, GDH-TPI inh 34*, FadD28 FP inh -2 and Mtb BioA inh 9.
`CSCC[C@H](NC(=O)Cc1c(C)c2c(cc(C)c3c(C)c(C)oc32)oc1=O)C(=O)O` gave FBA Mtb inh 20, GDH-TPI inh 17, Mtb hypoxia rep 12, FadD28 FP inh -2 and Mtb BioA inh 0.
For O=C1NC(=Nc2ccccc2Cl)S/C1=C\c1ccc(C(=O)O)cc1 the results were FBA Mtb inh -2, GDH-TPI inh 41*, Mtb hypoxia rep 17, FadD28 FP inh -6 and Mtb BioA inh -1.
Screening C[C@H]1CN([C@@H](C)CO)S(=O)(=O)c2ccc(-c3cncnc3)cc2O[C@@H]1CN(C)C(=O)Cc1cccnc1 returned Mtb BioA inh -3.
Screening Cc1c(CC(=O)O)c(=O)oc2cc(OCc3nn[nH]n3)ccc12 returned FBA Mtb inh active, GDH-TPI inh 11, Mtb hypoxia rep -1, FadD28 FP inh -1 and Mtb BioA inh -1.
Screening Cc1ccc(S(=O)(=O)N/N=C/c2ccc(O)c(O)c2)cc1[N+](=O)[O-] returned FBA Mtb inh -3, GDH-TPI inh 33*, FadD28 FP inh -4 and Mtb BioA inh 0.
Screening COc1ccc(OC)c2sc(N(CCN(C)C)C(=O)/C=C/c3cccs3)nc12 returned FBA Mtb inh 4, GDH-TPI inh 33*, FadD28 FP inh 0 and Mtb BioA inh -3.
C[C@@H]1CN([C@@H](C)CO)C(=O)c2cc(NC(=O)C3CCCCC3)ccc2O[C@H]1CN(C)S(=O)(=O)c1ccccc1 was read as Mtb BioA inh 1.
For Cc1cc(=O)oc2cc(OCc3cc4c(cc3Cl)OCO4)ccc12 the results were FBA Mtb inh 1, GDH-TPI inh 2, FadD28 FP inh -1 and Mtb BioA inh 0.
COc1cc(/C=N/Nc2cc(C)nc(NS(=O)(=O)c3ccc(C)cc3)n2)ccc1O was read as FBA Mtb inh -1, GDH-TPI inh 54* and FadD28 FP inh 1.
CCCc1cc(=O)oc2cc(C)cc(OC(=O)c3ccco3)c12 was read as FBA Mtb inh -1, GDH-TPI inh 2, Mtb hypoxia rep 19 and FadD28 FP inh -2.
O=C(CN1C(=O)NC2(CCCC2)C1=O)Oc1ccc2ccc(=O)oc2c1 was read as GDH-TPI inh 27, Mtb hypoxia rep 2, FadD28 FP inh 1 and Mtb BioA inh 0.
`O=C(Nc1ccc2c(c1)OCCO2)c1cnc2n(c1=O)CCS2` gave FBA Mtb inh -1, GDH-TPI inh 31*, Mtb hypoxia rep 4, FadD28 FP inh 0 and Mtb BioA inh -2.
For Cc1ccc(-n2c(=O)c(C#N)cc3c(=O)n4ccccc4nc32)cc1 the results were FBA Mtb inh 149*, GDH-TPI inh 3, Mtb hypoxia rep 5 and FadD28 FP inh -4.
For CCOC(=O)c1[nH]c2ccc(F)cc2c1NC(=O)CCN1CCSCC1 the results were FBA Mtb inh 16, GDH-TPI inh 8, FadD28 FP inh -1 and Mtb BioA inh 0.
`COCCNC(=O)C1CCN(S(=O)(=O)c2c(C)noc2/C=C/c2cccs2)CC1` gave FBA Mtb inh 0, GDH-TPI inh 39*, Mtb hypoxia rep 3 and FadD28 FP inh -1.
For Cc1ccc2nc(C)c(C(=O)N/N=C/c3cccs3)n2c1 the results were FBA Mtb inh 1, GDH-TPI inh 37* and FadD28 FP inh -1.
For COc1ccc(C=NNc2nnc(-c3ccccc3)c(=O)[nH]2)cc1 the results were Mtb hypoxia rep 7.
CN(C(=O)CSc1nc2ccc([N+](=O)[O-])cc2s1)C1CCS(=O)(=O)C1 (stereo not given) was read as FBA Mtb inh 0, GDH-TPI inh 34*, Mtb hypoxia rep 3 and FadD28 FP inh -3.
For CCCCS(=O)(=O)Nc1ccc2cn[nH]c2c1 the results were FBA Mtb inh -2, GDH-TPI inh -7, Mtb hypoxia rep 0 and FadD28 FP inh -5.
CCOC(=O)C1C2COc3ccc(OC)cc3C2N2C(=O)c3ccccc3NC(=O)[C@@]12C (stereo not given in full) was read as Mtb hypoxia rep 17.
`Nc1nc(-c2ccc(C(=O)O)cc2)cs1` gave FBA Mtb inh 8, GDH-TPI inh -4, Mtb hypoxia rep -1 and FadD28 FP inh -4.
Screening C=CCOc1c(OC)cc(/C=N/Nc2cccc(C(=O)O)c2)c(Br)c1Br returned FBA Mtb inh 5, GDH-TPI inh 15, FadD28 FP inh 16* and Mtb BioA inh 2.
`COc1ccc(C2CC(c3ccccc3)=NN2c2ccc(S(N)(=O)=O)cc2)cc1OC` (stereo not given) gave FBA Mtb inh active, GDH-TPI inh 18, Mtb hypoxia rep 6 and FadD28 FP inh 2.
`COc1ccccc1NC(=O)N(C)C[C@H]1Oc2ncc(C#CCN(C)C)cc2C(=O)N([C@H](C)CO)C[C@@H]1C` gave Mtb BioA inh -6.

Bioassay records from PubChem BioAssay.
